Hits are enriched below; roughly 5.3% of the tested compounds scored in any of these assays.
PfM18AAP inh = PfM18AAP inhibitors, malaria aminopeptidase, primary screen, biochemical, QFRET, recombinant enzyme; M18 aspartyl aminopeptidase (Plasmodium falciparum 3D7); H-Glu-NHMec fluorogenic cleavage; inhibition, % at 7.35 µM; 1.2% of 290,000 active; AID 1822, 2009;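 active means inhibition above the campaign mean inhibition over all tested compounds plus 3 SD, cut at about 28% in these data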;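 further: 0% = plate median of test compound wells and 100% = 2 mM ZnCl2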
HIF act = HIF pathway transcriptional activators, primary screen, cell-based, U2OS HRE-luciferase, luminescence. AID 1910, 2009. 0.32% of 300,000 active. U2OS HRE-luciferase reporter; normalized: DMSO 0%, desferrioxamine 100%. activation, % at 7.5 µM (by protocol);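 active means mean activation of at least 10% of the iron chelator positive control signal, with at least half of replicates also reaching 10%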
ALR H2O2 inh = inhibitors of human ALR sulfhydryl oxidase, primary screen, biochemical, H2O2 detection, HRP-luminol luminescence, single point; AID 485317, 2010; purified ALR, DTT oxidation; inhibition, % (concentration not given with the values); 3.8% of 290,000 active;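 active means mean replicate inhibition above about 79%, with every replicate also reaching it, limit read from the data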
Target sequence (P55789 whole entry, looked up): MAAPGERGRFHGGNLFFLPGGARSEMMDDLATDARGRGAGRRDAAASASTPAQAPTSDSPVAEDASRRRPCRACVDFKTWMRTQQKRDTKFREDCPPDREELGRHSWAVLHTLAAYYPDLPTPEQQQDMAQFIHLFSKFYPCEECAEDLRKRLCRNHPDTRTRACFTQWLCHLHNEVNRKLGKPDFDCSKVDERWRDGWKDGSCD
Mot1-301 SUMO = yeast Mot1-301 growth rescue at high temperature, primary screen, SUMOylation pathway inhibitor project, S. cerevisiae, ATP luminescence, 38.5C; S. cerevisiae Mot1-301 growth rescue; percent above DMSO median, 100 means doubled; growth rescue, % at 18.8 µM; 1% of 320,000 active;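 active means every valid replicate shows activation above 250% relative to neutral control wells; inactive means the rest, any valid replicate at or below 250%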;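 further: OY570 slx delta 5 strain wells were the positive control but not used for scaling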
* marks the source's active call; other numbers are inactive results; i = inactive; . = not tested or not shown.

SMILES	PfM18AAP inh	HIF act	ALR H2O2 inh	Mot1-301 SUMO
CCC(C)NC(=O)c1nc2c(nnn2Cc2ccccc2Cl)c(=O)[nH]1 (configuration not stated)	8.3	-0.5	87.6*	8.5
COc1ccc(CNC(=O)CCS(=O)(=O)c2ccc3c(c2)CC(C)N3C(=O)C2CC2)cc1 (configuration not stated)	-1.6	0.2	-5.1	15.7
COCc1[nH]nc2c1C(c1ccc(F)cc1F)C(C#N)=C(N)O2 (configuration not stated)	.	0.1	4.7	0.9
N#Cc1ccccc1OCC(=O)OCCCOC(=O)COc1ccccc1C#N	-13.0	-0.2	-2.2	299.9*
Cc1ccc(NC(=O)CSc2nc3ccc(Nc4nc(N5CCOCC5)nc(N5CCOCC5)n4)cc3s2)cc1	-6.4	.	-5.2	2.6
CCS(=O)CC(=O)Nc1c(-c2ccccc2)oc2ccccc2c1=O (configuration not stated)	-0.4	0.0	3.2	-9.4
O=S(=O)(Nc1ccc(N2CCOCC2)cc1)c1ccc(Cl)s1	19.6	-0.1	97.8*	-4.3
CN(C)C(CNC(=O)CN1C(=O)NC2(CCc3ccccc32)C1=O)c1ccco1 (configuration not stated)	-2.7	0.2	99.6*	i
COc1ccccc1CCC(=O)N(C)CC(=O)Nc1ccc(F)cc1	3.5	-0.5	-8.5	46.9
Cc1cc(C)c(S(=O)(=O)c2ccccc2)c(=O)[nH]1	-0.6	-1.0	0.4	243.3
O=C(O)c1cccc2c(-c3ccccc3)c(-c3ccccc3)[nH]c12	-10.5	0.5	98.2*	-18.4
O=C(NCc1cccs1)c1nc2c(nnn2Cc2ccccc2Cl)c(=O)[nH]1	-11.1	-1.3	94.8*	-25.4
NC(=O)c1nsc(C(=O)N(Cc2ccc(F)cc2)C(C(=O)NCC2CCCO2)c2ccc(O)cc2)c1N (configuration not stated)	-1.7	1.3	.	.
CCOc1cc(NC(=S)Nc2ccc(Cl)cc2)c(OCC)cc1NC(C)=O	31.0*	0.1	-13.5	-6.1
COc1ccc(-n2cc(-c3ccc(Cl)cc3)[nH]c2=S)cc1	-1.0	0.4	-0.8	-10.0
CCN(Cc1nc2ccccc2n1C)c1ccccc1	-5.5	-0.4	98.5*	-6.1
C=CCn1c(SCc2ccccc2F)nc2cc(C(=O)O)ccc2c1=O	5.8	1.0	98.5*	9.8
O=C(CSc1nc2c(c(=O)[nH]1)CCC2)Nc1cccc(F)c1	3.2	1.0	40.6	-13.3
CCOC(=O)Cc1cc(=O)n2[nH]c(C)c(-c3ccc(Cl)cc3)c2n1	-1.1	0.0	99.4*	246.0
CC(C)Cc1ccc(CN2CCCC(NC(=O)CCN3CCCO3)C2)cc1 (configuration not stated)	-0.1	0.3	-11.2	5.1
CCOc1ccc2c(C)c(Cl)c(=O)oc2c1	5.6	95.7*	-10.0	-4.4
Cc1ccc(CNC(=O)CS(=O)Cc2nc(-c3ccccc3F)oc2C)cc1 (configuration not stated)	5.2	0.2	95.6*	2.9
O=C(Nc1ccc(Cl)cc1)c1cc2nc(-c3ccco3)cc(C(F)(F)F)n2n1	-1.4	0.0	-0.7	-13.6
CCOc1ccc(-c2nc(C#N)c(N3CCN(Cc4ccccc4)CC3)o2)cc1	3.7	0.0	-3.1	7.9
O=C(O)CCC(=O)NNc1nc(-c2ccccc2)c2cc(Cl)ccc2n1	29.6*	-22.6	60.7	2.0
SMILES	PfM18AAP inh	HIF act	ALR H2O2 inh	Mot1-301 SUMO
C=CCc1cccc(CNc2nc3ccccc3n2CCC)c1O	-0.5	-0.7	-3.9	-2.7
COc1ccccc1NC(NC(=O)c1ccccn1)C(Cl)(Cl)Cl (configuration not stated)	-13.7	0.0	.	-6.7
O=C(CSC1CC(=O)N(CCc2ccccc2)C1=O)Nc1cccc(Cl)c1 (configuration not stated)	-2.4	0.4	98.9*	314.1*
Cc1cc(SCC(=O)N2CCN(C(=O)c3ccco3)CC2)c(C)cc1Br	.	.	-1.6	-14.1
CN(C)/C=C(\C#N)C(=O)c1cccc(Oc2ccc(Br)cc2)c1	-4.0	-1.2	-8.9	240.0
CCCCOc1ccc(CSC(CC(=O)O)C(=O)O)cc1 (configuration not stated)	-0.7	-0.2	20.1	1.5
Nc1nc2cc(S(=O)(=O)NC3=NCCCCC3)ccc2s1	2.8	-0.1	90.8*	67.2
COc1ccc(CN(C(=O)c2ccco2)c2ccc(C)c(C)c2)cc1	0.3	2.8	-0.5	403.4*
Cc1ccc(CS(=O)(=O)CCC(=O)NCc2ccccc2Cl)cc1	3.7	-0.9	0.1	7.1

Assay outcomes deposited in PubChem by several laboratories.
